Bioassay records as filed in PubChem BioAssay.
hgDAF12 agonist: hgDAF-12 agonism, primary luciferase screen | HEK293 GAL4-hgDAF12 UAS-luciferase reporter, agonist luminescence; normalized to butyrate control | activation, % at 6.8 µM | actives 1.8% (n = 370,000) | AID 687014;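 active means activation above a cutoff set at the mean of all screened compounds plus 3 SD, cut at about 10% in these data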
DAX1 inh-1: inhibitors of DAX1 repression of SF-1 activated StAR promoter; HEK293T StAR-luciferase reporter, SF-1/DAX-1 repression relief; inhibition, % at 6.8 µM; actives 1.1% (n = 370,000); AID 652010;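 active means inhibition above the mean over all tested compounds plus 3 SD, cut at about 3.6% in these data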;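 further: higher inhibition means more luminescence from relief of DAX-1 repression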
ssDAF-12 act: activators of S. stercoralis DAF-12 nuclear receptor | activation, % at 6.8 µM | AID 652126 | HEK293 ssDAF-12/GRIP1 lit1-tk-luc reporter, luminescence; % of 3 µM dafachronic acid response | actives 1% (n = 370,000);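 active means activation above the mean over all tested compounds plus 3 SD, cut at about 0.9% in these data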
DAX1 inh-2: inhibits human nuclear receptor DAX1; AID 504766; HEK293 Gal4-DAX1 luciferase reporter, luminescence; actives 0.99% (n = 340,000); inhibition, % at 6.75 µM;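 active means inhibition above the mean over all tested compounds plus 3 SD, cut at about 4.2% in these data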;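 further: inhibition shows as a rise in luminescence from relieved DAX1 repression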
Target sequence (P51843 207-470 limits assumed): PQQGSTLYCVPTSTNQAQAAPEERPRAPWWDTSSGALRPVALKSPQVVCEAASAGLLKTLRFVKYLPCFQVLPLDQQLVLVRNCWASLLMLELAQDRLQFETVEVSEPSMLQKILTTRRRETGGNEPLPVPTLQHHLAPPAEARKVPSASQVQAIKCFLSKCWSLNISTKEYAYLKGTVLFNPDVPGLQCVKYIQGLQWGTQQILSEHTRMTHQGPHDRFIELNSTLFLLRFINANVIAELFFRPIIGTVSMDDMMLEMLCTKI
SMARCA2 act: activators of SMARCA2 function. MG213 cells, MMTV-luciferase reporter, dexamethasone, overnight. activation, % at 9.1 µM. actives 1% (n = 370,000). AID 652017; in the data active means activation above about 7.8%
hcDAF12 agonist: activators of H. contortus DAF-12 nuclear receptor | HEK293 hcDAF-12 lit1-tk-luc reporter, luminescence; 0% DMSO, 100% Δ7-dafachronic acid | activation, % at 6.8 µM | actives 1.4% (n = 370,000);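 active means activation above the mean of all tested compounds plus 3 SD, cut at about 5.5% in these data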
SMARCA2 conf: SMARCA2 activation, confirmation screen; shares compounds with SMARCA2 act; activation, % at 9.1 µM; AID 652260; MG213 cells, MMTV-luciferase with dexamethasone, luminescence, overnight; MG213 cells expressing E1A, Rb sequestered; DMSO wells 0%, reference activator 100%; actives 30% (n = 3,500);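 active means activation above its plate's cutoff, the mean activation of tested wells plus 3 SD, cut at about 7.9% in these data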
VP16 Luc act: activates GAL4-VP16 luciferase, flagging SMARCA2 activator hits | shares compounds with SMARCA2 act | AID 686939 | HEK293 GAL4-VP16 pG5luc reporter, luciferase luminescence; scaled: DMSO wells 0%, SAHA wells 100% | actives 41% (n = 3,500) | activation, % at 9.1 µM;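 active means activation above the solvent-only control well mean plus 3 SD, averaged across control plates, cut at about 5.2% in these data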
Large screens that a line does not name were inactive (follow-up assays come after a bar, where shown). A selection: hits, their analogues and other compounds. The true share with any hit is near 4.8%.

Cc1csc(C(=O)NN)c1N(C)C	SMARCA2 act 9.1 | SMARCA2 conf inactive | VP16 Luc act inactive
N#CC(Sc1ccccn1)c1ccc(Cl)cc1Cl (centres undefined)	none
Cn1cnc2c(SCc3ccccc3)ncnc21	SMARCA2 act 9.7 | SMARCA2 conf inactive | VP16 Luc act inactive
CCOc1ccc(CCNC(=O)C2CCCN(S(=O)(=O)N3CCOCC3)C2)cc1OCC (centres undefined)	none
CCN1CCN(Cc2c(OC)ccc3ccccc23)CC1	none
O=C(COc1cccnc1[N+](=O)[O-])N1CCC(Cc2ccccc2)CC1	none
COc1ccc2oc(-c3ccncc3)cc(=O)c2c1	SMARCA2 act 8.7 | SMARCA2 conf 13 | VP16 Luc act 6.5
COc1ccccc1-c1cc(C(=O)NCCc2ccccc2)no1	none
Cc1ccc2c(C(=O)CNc3nncs3)c(C)[nH]c2c1	none
CCc1ccc(C(O)c2ncc(-c3ccccc3F)[nH]2)cc1 (centres undefined)	DAX1 inh-1 4.1, SMARCA2 act 13.3 (no result: DAX1 inh-2) | SMARCA2 conf inactive | VP16 Luc act inactive
CCOC(=O)CSc1cccc2cccnc12	SMARCA2 act 9.4 | SMARCA2 conf inactive | VP16 Luc act inactive
COc1ccccc1N(CC(=O)Nc1ccccc1C(=O)N1CCOCC1)S(C)(=O)=O	none
CCOc1ccc(S(=O)(=O)N2CCN=C2c2ccccc2)c(C)c1C	none
CCc1ccc(S(=O)(=O)Nc2cc(SCC(=O)O)c(O)c3ccccc23)cc1	none
O=C1C=CC(=O)N1CCCCCCN1C(=O)C=CC1=O	none (no result: DAX1 inh-2)
CS(=O)(=O)c1ccc(C(=O)OCc2nnc(-c3ccccc3)o2)cc1[N+](=O)[O-]	SMARCA2 act 12 | SMARCA2 conf inactive | VP16 Luc act 9.0
CCCS(=O)(=O)NC(=O)C1(C)CCN(C(=O)c2cccs2)C1 (centres undefined)	none (no result: DAX1 inh-2)
COc1cc(OC)c(OC)cc1C=Cc1ccc2ccccc2n1	none
CCOC(=O)c1sc(NC(=O)CCN2CCN(C)CC2)c(C(=O)OCC)c1C	SMARCA2 act 8.4 | SMARCA2 conf inactive | VP16 Luc act inactive
CC(=O)Nc1ccc(NC(=O)CS(=O)(=O)c2cn(CC(=O)N3CCCC3)c3ccccc23)cc1	none
CN(C)S(=O)(=O)c1cccc(NC(=O)C2CCCN(C(=O)c3ccc(Cl)cc3)C2)c1 (centres undefined)	none
Fc1cccc(-c2cc3nc4c(c(NCc5ccco5)n3n2)CCCC4)c1	hgDAF12 agonist 10.6, DAX1 inh-1 4.2, SMARCA2 act 8.4 | SMARCA2 conf inactive | VP16 Luc act 10.6
O=C(COC(=O)CCc1ccc(S(=O)(=O)N2CCOCC2)cc1)NC(=O)NC1CCCCC1	none
CC(C)OC(=O)c1ccc(N2C(=O)C3CC=CCC3C2=O)cc1 (centres undefined)	SMARCA2 act 8.8 | SMARCA2 conf inactive | VP16 Luc act inactive
CCOC(CNC(=O)c1nnc(Cc2cc(OC)c(OC)c(OC)c2)o1)OCC	none
COc1ccccc1NC(=O)c1c[nH]c2ccccc12	SMARCA2 act 10.0 | SMARCA2 conf inactive | VP16 Luc act inactive
CCOC(=O)Cn1cncc1-c1ccc([N+](=O)[O-])cc1	SMARCA2 act 12.7 | SMARCA2 conf inactive | VP16 Luc act inactive
COc1ccc(/C(N)=N/OC(=O)c2ccc3c(c2)OCO3)cc1OC	SMARCA2 act 12 | SMARCA2 conf 9.7 | VP16 Luc act 17
CCOC(=O)C(Nc1ccc2ccccc2c1)C(=O)OCC	SMARCA2 act 8.3, hcDAF12 agonist 5.7 | SMARCA2 conf 7.9 | VP16 Luc act inactive
Cc1ccc(-c2noc(CSc3ccccc3)n2)cc1	hgDAF12 agonist 12, DAX1 inh-1 3.9, SMARCA2 act 9.3 | SMARCA2 conf inactive | VP16 Luc act 8.2
O=C(COC(=O)c1cc(Cl)ccc1O)NC(=O)NCc1ccccc1	none
COc1ccc(NC(=S)NC(=O)c2ccc3c(c2)OCCO3)cc1	SMARCA2 act 11 | SMARCA2 conf inactive | VP16 Luc act 11
Cn1c(=O)c2cc(NC(=O)OCCF)ccc2n1Cc1cccc(C(F)(F)F)c1	none (no result: DAX1 inh-2)
N#Cc1ccsc1NC(=O)COC(=O)c1ccc(Br)o1	none
COc1cc(N)c(Cl)cc1NC(=O)c1ccccc1	none
COc1cc(OC)c(OC)cc1/C=C1\SC(N2CCCCC2)=NC1=O	none
COc1ccc(-c2cc(C#N)nc(Cl)n2)cc1	SMARCA2 act 21.2 | SMARCA2 conf 40.9 | VP16 Luc act inactive
Cc1c(C(=O)N2CCOCC2)sc(NC(=O)c2ccccc2F)c1C#N	none
O=C(Nc1c(C(=O)Nc2ccccc2)cnn1-c1ccccc1)c1ccco1	SMARCA2 act 9.8 | SMARCA2 conf inactive | VP16 Luc act inactive
CSc1ccccc1NC(=S)Nc1ccc(S(N)(=O)=O)cc1	none
Cc1ccccc1Cn1cc(CN2[C@@H](CC(C)C)COc3cc(Br)ccc3S2(=O)=O)nn1	none (no result: DAX1 inh-2)
CC1(C)C(=O)Nc2ccccc2N1C(=O)Cn1ncc(Cl)c(Cl)c1=O	SMARCA2 act 18.6 | SMARCA2 conf 22.6 | VP16 Luc act inactive
c1cc2ccc3ccc(CN4CCOCC4)c4ccc(c1)c2c34	none
Cc1cc(C(=O)C(C(c2ccccc2)N2CCOCC2)N2CCOCC2)ccc1Cl (centres undefined)	none
Cc1ccc(CSCC(Nc2ccc(C(=O)O)cc2[N+](=O)[O-])C(=O)O)cc1 (centres undefined)	SMARCA2 act 9.0 | SMARCA2 conf inactive | VP16 Luc act inactive
O=C1c2cccc3c([N+](=O)[O-])ccc(c23)C(=O)N1c1ccc(Cl)cn1	none
Cc1ccccc1NC(=O)C1CCN(C(=O)N2CCOc3ccccc32)CC1	none
Nc1ccc2nc(COc3ccccc3)[nH]c2c1	SMARCA2 act 11.7, hcDAF12 agonist 6.5 | SMARCA2 conf inactive | VP16 Luc act inactive
COc1cccc(C(=O)Nc2sc(C(C)C)cc2C(N)=O)c1OC	none
CCOc1cc(N2CCOCC2)c(OCC)cc1NC(=O)COC(=O)CCOc1ccc(C(C)(C)C)cc1	none
O=Cc1ccc(OCc2ccc3ccccc3c2)cc1	hgDAF12 agonist 11.8, SMARCA2 act 8.2 | SMARCA2 conf inactive | VP16 Luc act 6.1
